This is an account of results in PubChem BioAssay (NCATS).

By viability is commonly meant a read-out of living cells in per cent, often relative to untreated cells.

In test [1] the target is Cellular tumor antigen p53 (Homo sapiens) (UniProt P04637). Kind of test: Primary qHTS for small molecule compounds that upregulate eGFP-tagged delta133p53alpha (in N-terminal) cells. (AID 2060322). Also: nearly all actives have a fitted effect of over 75% in size. Also: potency is read from the fitted curve at half-maximal effect.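 As to activation: cells pre-induced with doxycycline then dosed without doxycycline; 0% = DMSO vehicle and 100% = reference activator.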 The settings on record: NCI-H358 eGFP-delta133p53alpha fluorescence, 24 h; activation: stronger effect = higher value. The method, boiled down:
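NCI-H358 cells pre-induced 24 h with 10 ng/ml doxycycline for eGFP-delta133p53alpha, plated dox-free and exposed 24 h at 37C to titrated compounds. Fixed, Hoechst-stained; gated GFP peak intensity by laser scanning cytometry, normalized to DMSO (0%) and 57.5 uM 5-azacytidine (100%).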
On the technique in general: qHTS replaces the single test concentration by a dilution series.

In test [2] the target is Aldehyde dehydrogenase, mitochondrial (Homo sapiens) (UniProt P05091). Kind of test: qHTS for Inhibitors of the Aldehyde Dehydrogenase Family (ALDH2) Primary screen (AID 2061308).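 Also: plate controls were vehicle for no effect and reference inhibitor for full effect; nearly all actives have a fitted effect of over 55% in size.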 As to conditions: ALDH2 enzyme inhibition qHTS, 1536-well; series mostly up to 56 µM.
The target of test [3] is Retinaldehyde dehydrogenase 3 (Homo sapiens) (UniProt P47895). Kind of test: qHTS for Inhibitors of the Aldehyde Dehydrogenase Family (ALDH1A3) Primary screen (AID 2061315).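 Also: plate controls were DMSO vehicle for no effect and reference inhibitor for full effect.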 The settings on record: ALDH inhibition qHTS; series mostly up to 56 µM.
Test [4] can be described thus: BET inhibitor-based combinations targeting novel dependencies in MECOM-rearranged (r) AML: SET-2 cell line (AID 2202231). Also: nearly all actives have a fitted effect of over 35% in size. Also: potency is read from the fitted curve at half-maximal effect.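 As to viability: plate controls were DMSO treated cells for no effect and wells without cells for full effect.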 As to conditions: SET-2 AML cells viability, CellTiter-Glo luminescence, 48 h; viability: stronger effect = lower value, concentration not given here. The method, boiled down:
(§1)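 Each compound was tested at eleven concentrations on cells seeded at 500/well. After two days' incubation, ATP-based luminescence reported viability; responses relative to DMSO and blank wells yielded AUC and cell-line-centred Z-AUC.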

The nature of test [5]: BET inhibitor-based combinations targeting novel dependencies in MECOM-rearranged (r) AML: OCI-AML3 cell line (AID 2202232). Also: potency is read from the fitted curve at half-maximal effect; nearly all actives have a fitted effect of over 35% in size. The settings on record: CellTiter-Glo luminescence, 48 h; Potency: OCI-AML3 viability; series mostly up to 46 µM. The method, boiled down: as §1
Test [6] can be described thus: BET inhibitor-based combinations targeting novel dependencies in MECOM-rearranged (r) AML: MV-4-11 cell line (AID 2202233). Also: potency is read from the fitted curve at half-maximal effect; nearly all actives have a fitted effect of over 45% in size. The settings on record: MV-4-11 AML viability, CellTiter-Glo luminescence, 48 h; series mostly up to 46 µM. Put shortly: (§2)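 First, 500 cells per well were seeded; next, drugs were pinned as 11-point doses; then plates sat 48 hr in the incubator; finally CellTiter-Glo was added and luminescence read, with AUC and Z-AUC computed.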
(In general: Cellular ATP, detected with luciferase, serves as a proxy for viable cell number.)

A short description of test [7]: BET inhibitor-based combinations targeting novel dependencies in MECOM-rearranged (r) AML: HNT-34 cell line (AID 2202234). Also: potency is read from the fitted curve at half-maximal effect; nearly all actives have a fitted effect of over 35% in size. As to conditions: HNT-34 AML viability, CellTiter-Glo luminescence, 48 h; series mostly up to 46 µM. The method, boiled down: as §2
The nature of test [8]: BET inhibitor-based combinations targeting novel dependencies in MECOM-rearranged (r) AML: AML-191 cell line (AID 2202236; also: potency is read from the fitted curve at half-maximal effect; nearly all actives have a fitted effect of over 35% in size). The settings on record: AML-191 viability, CellTiter-Glo luminescence, 48 h; series mostly up to 46 µM. Put shortly:
as §1

The nature of test [9]: BET inhibitor-based combinations targeting novel dependencies in MECOM-rearranged (r) AML: AML-194 cell line (AID 2202237; also: potency is read from the fitted curve at half-maximal effect; nearly all actives have a fitted effect of over 40% in size). As to conditions: AML-194 (MECOM-r AML) viability, CellTiter-Glo, 48 h; series mostly up to 46 µM. The method, boiled down: as §1
For test [10], the target named is Retinaldehyde dehydrogenase 3 (Homo sapiens) (UniProt P47895). Kind of test: qHTS for Inhibitors of the Aldehyde Dehydrogenase Family (ALDH1A3) Confirmatory screens (AID 2061311). Also: nearly all actives have a fitted effect of over 60% in size. Also: potency is read from the fitted curve at half-maximal effect. The settings on record: ALDH inhibition qHTS; series mostly up to 46 µM.
For test [11], the target named is Aldehyde dehydrogenase 1A1 (Homo sapiens) (UniProt P00352). Briefly: qHTS for Inhibitors of the Aldehyde Dehydrogenase Family (ALDH1A1) Confirmatory screens (AID 2061316). Also: nearly all actives have a fitted effect of over 65% in size. Also: potency is read from the fitted curve at half-maximal effect. The settings on record: ALDH inhibition qHTS; series mostly up to 47.3 µM.
The nature of test [12]: BET inhibitor-based combinations targeting novel dependencies in MECOM-rearranged (r) AML: UCSD-AML1 cell line (AID 2202235). Also: potency is read from the fitted curve at half-maximal effect; nearly all actives have a fitted effect of over 40% in size. As to conditions: UCSD-AML1 AML cells viability, CellTiter-Glo, 48 h; series mostly up to 46 µM. The method, boiled down: as §2

Each structure is given as a SMILES string. Values joined by “and” are separate entries in the source; they are usually repeats but may differ in a detail not shown here. Equal entries are not always repeated. Results filed as inconclusive are left out. Unmarked numbers belong to inactive results. Active and inactive are the calls of the source. Calls follow the shape of the dose curve; as a rule, active = well fitted curve in the direction sought with a large enough effect; inconclusive = small, poorly fitted or top-dose-only effect, or another doubt; inactive = no such curve, though single readings can be large; an effect the other way counts as inactive or inconclusive.

Chain of Cellular tumor antigen p53 (Homo sapiens) (P04637 whole entry, looked up): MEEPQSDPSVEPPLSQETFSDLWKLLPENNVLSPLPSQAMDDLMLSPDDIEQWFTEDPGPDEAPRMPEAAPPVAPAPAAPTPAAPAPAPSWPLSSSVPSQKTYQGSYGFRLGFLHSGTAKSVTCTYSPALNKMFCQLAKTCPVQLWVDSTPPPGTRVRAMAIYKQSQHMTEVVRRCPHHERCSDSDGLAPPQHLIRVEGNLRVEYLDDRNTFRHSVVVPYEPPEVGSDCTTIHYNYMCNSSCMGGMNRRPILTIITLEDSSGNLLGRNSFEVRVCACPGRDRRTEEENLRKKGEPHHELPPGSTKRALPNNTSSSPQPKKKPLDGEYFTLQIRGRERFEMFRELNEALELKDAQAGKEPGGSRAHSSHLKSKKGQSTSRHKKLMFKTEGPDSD

For `O=C1N[C@@H](Cc2ccccc2)CN2CCCC[C@@H]12`, the activation in test [1] is -9.16%. The Potency result in [2] and in [3] was “inactive” throughout.

Turning to `CC(O)(c1ccccc1)C(Cc1ccc(Cl)cc1)n1cncn1` (stereo not given), in test [1], the activation is -8.59%. For the same compound, the Potency entry in test [2] and in test [3] was “inactive” in each case.

`CC(=O)O[C@@H]1[C@@H](O)[C@H]2O[C@@H]3C=C(C)[C@@H](O)C[C@]3(CO)[C@]1(C)[C@]21CO1`: the Potency in test [1] was 1480 nM (active). Further, the Potency result in test [2] and in [3] was “inactive” each time.

As to `CC1=CC2(O)/C=C/C(C)(O)C(O)C(O)/C=C/C(=O)OC23C(=O)NC(CC(C)C)C3C1C` (stereo not given), in test [1], the activation is 0.763%. For the same compound, the Potency entry in test [2] and in test [3] was “inactive” each time.

Turning to `CCN1CC2(COC)C3[C@@H](OC)C4C1C3(C1C[C@]3(O)[C@H](OC(=O)c5ccccc5)C1[C@]4(OC(C)=O)[C@@H](O)[C@@H]3OC)[C@H](OC)C[C@H]2O` (stereo not given in full), the activation in test [1] is 8.33%. The Potency entry in test [2] and in test [3] was “inactive” in each case.

As to `C[N@@+]1(CC2CC2)CC[C@]23c4c5ccc(O)c4O[C@H]2C(=O)CC[C@@]3(O)[C@H]1C5`, the activation in test [1] is -5.67%. The Potency entry in test [2] and in test [3] was “inactive” each time.

For `C=CC(C)(C)c1[nH]c2cccc3c2c1C[C@@H]1[C@@H]3[C@@H](OC(C)=O)[C@H](C)CN1C`, the activation in test [1] was 1.53%. In addition, the Potency result in test [2] and in test [3] was “inactive” throughout.

Consider `C[C@]12CC[C@H](O[C@@H]3O[C@H](CO)[C@@H](O)[C@H](O)[C@H]3O)CC1CC[C@@H]1C2CC[C@]2(C)[C@@H](C3=CC(=O)OC3)CC[C@]12O` (stereo not given in full), for which the Potency in test [1] is 11700 nM (active). Further, the Potency entry in test [2] and in test [3] was “inactive” in each case.

Consider `CO[C@H]1C[C@H](O[C@H]2CC[C@]3(C=O)[C@H]4CC[C@]5(C)[C@@H](C6=CC(=O)OC6)CC[C@]5(O)[C@@H]4CC[C@]3(O)C2)O[C@H](C)[C@H]1O`, for which the activation in [1] is -29.8%. The Potency entry in [2] and in test [3] was “inactive” in each case.

On to `CCC(C)(OC(C)=O)C(=O)O[C@H]1[C@H](OC(C)=O)C[C@@H]2[C@@](C)([C@@H]3C[C@H]4C=CO[C@H]4O3)[C@H](C)C[C@H](OC(C)=O)[C@@]2(COC(C)=O)[C@@]12CO2` (stereo not given in full), for which, in test [1], the activation is -3.82%. The Potency result in [2] and in [3] was “inactive” each time.

Consider `C/C=C(/C)C(=O)O[C@H]1C(C)=C2[C@H]([C@@H]1OC(=O)CCCCCCC)[C@@](C)(OC(C)=O)C[C@H](OC(=O)CCC)[C@@]1(O)[C@H]2OC(=O)[C@@]1(C)O`, for which the Potency is 33800 nM (active) in test [1]; 263 nM (active) in test [4]; 662 nM (active) in [5]; 166 nM (active) in test [6]; 52.5 nM (active) in test [7]; 417 nM (active) in test [8]. In addition, the Potency in test [9] was 2090 nM (active). The Potency result in test [2] and in test [3] was “inactive” throughout.

`CCC1CC2CN3CCc4c([nH]c5ccccc45)C(C(=O)OC)(C2)C13` (stereo not given): the activation in test [1] was 3.05%. The Potency result in test [2] and in test [3] was “inactive” throughout.

On to `CC(C)(C)c1cc(C(C)(C)C)c2c(c1)C(O)(C(F)(F)F)C(=O)O2` (stereo not given), for which the activation in test [1] was 23.2%. Moreover, the Potency entry in test [2] and in test [3] was “inactive” in each case.

Consider `COc1ccc2c(c[n+](C)c3c4cc5c(cc4ccc23)OCO5)c1OC`, for which the Potency is 43200 nM (active) in [1], 7120 nM (active) in test [10], 6340 nM (active) in [11] and 5900 nM (active) in test [5].

Take `CC1=CC2/C=C(\C)CCC(O)C(O)/C=C/C(=O)OC23C(=O)NC(CC(C)C)C3C1C` (stereo not given): in [1], the activation was 0.763%. Moreover, the Potency entry in [2] and in [3] was “inactive” in each case.

On to `C[C@H](CCC(=O)O)C[C@H](C)C[C@H](C)C(=O)/C=C(\O)[C@H](C)C[C@H](C)C/C=C/[C@@H](C)[C@@H](O)[C@@H](C)[C@@H](O)C[C@@H]1CC[C@@](C)([C@H]2CC[C@@](C)([C@@H](C)O)O2)O1`, for which, in test [1], the activation is -6.33%. For the same compound, the Potency result in test [2] and in [3] was “inactive” throughout.

In the case of `CN(C)[C@@H]1C(=O)C(C(N)=O)=C(O)[C@@]2(O)C(=O)C3=C(O)c4c(O)ccc(Cl)c4[C@@](C)(O)C3C[C@@H]12` (stereo not given in full), the Potency in test [1] is 23900 nM (active). In addition, the Potency entry in [10], in test [3] and in test [11] was “inactive” throughout.

For the compound `O=C(N[C@@H](COc1ccc2[nH]c(=O)[nH]c2c1)c1ccccc1)c1cccn(Cc2ccc(F)c(F)c2)c1=O`, the Potency in test [1] was 30600 nM (active); in test [5] it was 10500 nM (active). Further, the Potency entry in test [2] and in test [3] was “inactive” throughout. For the same compound, in test [4], the viability was 94%.

For the compound `CN[C@@H]1C[C@H]2O[C@@](C)([C@@H]1OC)n1c3ccccc3c3c4c(c5c6ccccc6n2c5c31)C(=O)NC4`, the Potency in [1] was 426 nM (active); in test [12] it was 66.1 nM (active); in test [9], 33.2 nM (active). The Potency entry in [2] and in [3] was “inactive” throughout.

As to `CCNC(=O)C[C@@H]1N=C(c2ccc(Cl)cc2)c2cc(OC)ccc2-n2c(C)nnc21`, the activation in test [1] was -15.8% and 11.6%. Moreover, the Potency entry in test [2] and in test [3] was “inactive” each time. For the same compound, the Potency in test [4] was 2630 nM (active); in [6], 468 nM (active); in test [12] it was 833 nM (active).
